IMPase Li cell: IMPase inhibition in cells with lithium potentiation | CHO-M1 cells, IP1 TR-FRET (IP-One), carbachol + lithium | Potency, µM (top dose mostly 59.4 µM), without a hit: top-dose activity, negative = IMPase inhibition, hits mostly inhibitors | 210,000 tested, 0.35% active | AID 1457; active = well fitted inhibition curve with a large enough effect; inconclusive = small, poorly fitted or top-dose-only effect; inactive = no such curve, though single readings can be large or run the other way;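 also: IP1 builds up when IMPase is blocked and the TR-FRET signal falls; potency is read from the fitted curve at half-maximal effect; plate controls were basal vehicle for no effect and high inhibitor control for full effect; nearly all actives have a fitted effect of over 50% in size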
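CHO-M1, 2000 cells/well, 16–30 h culture; cpd + low Li+, 30 min 37C; lysis with d2-IP1/Eu-anti-IP1 Ab, 10 min RT; TR-FRET 665/620 ratio and 620 channel; AC50 via Hill.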
PNC assembly inh: blocks assembly of the perinucleolar compartment | PC3M PTB-GFP, PNC prevalence imaging, 16 h; active compounds read low | activity change (PNC), negative = inhibition, % at 10 µM | AID 2417 | 140,000 tested, 3.1% active;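 active = readout at or below -70, meaning at least 70% loss of cells showing the perinucleolar compartment, a nuclear body marking cancer cells; inconclusive = readout between -30 and a set limit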;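 also: plate controls were DMSO wells for no effect and camptothecin positive control wells for full effect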
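Read-out is percentage of cells bearing a perinucleolar compartment, from automated 20x imaging of fixed, Hoechst-stained PC3M PTB-GFP cells. Cells were seeded 4 h, then exposed 16 h to compound (23 nl of library stock) in duplicate plates.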
ALDH1A1 inh: inhibitors of human aldehyde dehydrogenase 1A1; Potency, µM (titrated, usually from 75.3 µM), for the others: top-dose activity, negative = inhibition, most hits filed as inhibitors; Purified ALDH1A1, NADH fluorescence, propionaldehyde substrate; 220,000 tested, 7.3% active;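 also: potency is read from the fitted curve at half-maximal effect; plate controls were no enzyme wells and a reference inhibitor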
Target sequence (P00352 whole entry, looked up): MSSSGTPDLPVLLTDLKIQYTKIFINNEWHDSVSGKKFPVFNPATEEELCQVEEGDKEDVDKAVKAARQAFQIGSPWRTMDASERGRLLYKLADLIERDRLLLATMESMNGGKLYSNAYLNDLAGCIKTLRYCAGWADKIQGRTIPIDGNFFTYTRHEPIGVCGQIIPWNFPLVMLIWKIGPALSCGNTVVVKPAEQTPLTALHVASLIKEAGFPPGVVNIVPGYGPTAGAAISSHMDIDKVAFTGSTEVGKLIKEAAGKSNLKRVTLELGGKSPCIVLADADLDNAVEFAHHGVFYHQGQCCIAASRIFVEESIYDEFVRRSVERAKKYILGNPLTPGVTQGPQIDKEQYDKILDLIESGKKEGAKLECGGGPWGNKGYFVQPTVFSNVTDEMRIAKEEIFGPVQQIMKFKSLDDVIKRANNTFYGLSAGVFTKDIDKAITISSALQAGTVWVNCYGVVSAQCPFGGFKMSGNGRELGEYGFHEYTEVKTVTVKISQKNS
IMPase cell inh: cell-permeable inhibitors of inositol monophosphatase (IMPase); P97697; CHO-M1 cells, IP1 accumulation, HTRF TR-FRET ratio; inhibition (IP1 accumulation), % at 46.1 µM; 120,000 tested, under 10 active; AID 901; active = well fitted curve in the direction sought with a large enough effect in the signal ratio, not every such curve was filed as active; inconclusive = small, poorly fitted or top-dose-only effect, or a change in a side signal; inactive = no such curve, though single readings can be large or run the other way; the % refers to the signal ratio;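 also: cells stimulated with carbachol in lithium chloride buffer; plate controls were DMSO basal wells for no effect and reference inhibitor wells for full effect; higher means more IMPase inhibition seen as more IP1 and lower FRET ratio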
Target sequence (P97697 whole entry, looked up): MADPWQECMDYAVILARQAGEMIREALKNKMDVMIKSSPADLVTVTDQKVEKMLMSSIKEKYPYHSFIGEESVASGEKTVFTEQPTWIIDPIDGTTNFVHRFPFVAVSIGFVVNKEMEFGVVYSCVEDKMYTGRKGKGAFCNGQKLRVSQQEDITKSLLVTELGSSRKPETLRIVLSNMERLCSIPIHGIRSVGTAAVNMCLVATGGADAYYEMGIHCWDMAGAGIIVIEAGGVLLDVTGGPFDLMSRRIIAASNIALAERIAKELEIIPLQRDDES
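Measured: the HTRF emission ratio (665/620 nm) plus the 620 nm donor channel, each fitted to the Hill equation to give AC50. Cells were CHO-M1 given compounds up to 46 uM and a 30 min carbachol stimulation at 37C.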
HPGD inh: HPGD (human) dehydrogenase inhibition; P15428; purified HPGD, NADH fluorescence kinetic, PGE2 substrate; Potency, µM, for the others: top-dose activity change, negative = inhibition, most hits filed as inhibitors; 150,000 tested, 4.3% active; also: potency is read from the fitted curve at half-maximal effect
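20 nM HPGD preincubated 15 min at room temperature with compound in 50 mM Tris-HCl pH 8, 0.01% Tween 20. Started with 1 mM NAD+ and 30 uM prostaglandin E2; NADH fluorescence (360/450 nm) read 5 times over 30-s intervals, last minus first.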
* = called active by the depositor; ? = inconclusive; . = not tested or not shown; [ ] = remark or other dose. A selection: hits, their analogues and other compounds. The true share with any hit is near 11%. Unless noted, calls follow the shape of the dose curve; as a rule, active = well fitted inhibition curve with a large enough effect (not every such curve was filed as active); inconclusive = small, poorly fitted or top-dose-only effect, or another doubt; inactive = no such curve, though single readings can be large or run the other way. Unless noted, % is scaled to controls: 0 for no effect and ±100 for the full control effect.

SMILES	IMPase Li cell	PNC assembly inh	ALDH1A1 inh	IMPase cell inh	HPGD inh
COc1ccccc1N1CCN(C/C(O)=C(\C#N)c2nc(-c3ccccc3)cs2)CC1	24.2%[38.3 µM]	19.6	11.2µM*	-5.6	-20.8%
CC(C)(C)c1nc(NCCN2CCOCC2)c2nnn(Cc3ccccc3Cl)c2n1	33.1%[38.3 µM]	-15.5	?	1.0	-19.2%
COc1ccc2nc(NC(=O)C3CCCN(S(=O)(=O)c4cccc5nonc45)C3)sc2c1 (configuration not stated)	9.6%	-100.0*	-5.7%	3.7	-15.6%
CCN(Cc1ccc(OC)c(F)c1)C(=O)CCl	-3.6%	.	0.355µM*	.	.
CNc1c(NC(=O)c2cc(OC)cc(OC)c2)c(=O)oc2ccccc12	.	.	.	-2.3	.
C=NC(C(=O)NC1C(=O)N2C1SC(C)(C)C2C(=O)O)c1ccccc1 (configuration not stated)	12.3%	.	?	.	?
Cc1nonc1OCCNc1ccc([N+](=O)[O-])cc1[N+](=O)[O-]	4.1%	52.6	-7.6%	.	-14.9%
CCCC(c1nnnn1Cc1ccco1)N1CCN(C(=O)c2ccco2)CC1 (configuration not stated)	3.1%[38.3 µM]	16.1	12.6µM*	-0.1	-9.7%
c1ccc(-c2noc(CSc3nnnn3-c3ccccc3)n2)cc1	8.9%[38.3 µM]	-5.1	11.2µM*	3.9	-4.7%
COc1ccc(N/C=C(/C(C)=O)c2ccccc2)cc1	40.6%[38.3 µM]	?	10µM*	-5.8	22.4µM*
N#C/C(=C(/O)CN1CCN(c2ccccc2F)CC1)c1nc(-c2ccc(Cl)cc2)cs1	-0.8%[38.3 µM]	2.2	14.7%	-1.2	-9.5%
CC(C)CC(=O)Nc1cccc(C(=O)Nc2ccccc2C(=O)O)c1	-6.6%[38.3 µM]	10.9	-8.1%	-4.3	-15.0%
CCCCOC(=O)c1cccc(NC(=O)CCC(=O)O)c1	5.3%[38.3 µM]	51.7	0.0%	2.7	-9.1%
[O-]/C(=C(\C(=S)Nc1cccc2ccccc12)[n+]1ccccc1)c1ccc(OC(F)F)cc1	4.2%	.	18.9µM*	.	.
Cn1c(=O)n(C)c2cc(N3CCCCC3)c(NC(=O)c3ccc(Cl)cc3)cc21	.	.	.	3.7	.
CCCN(CCC)C(=O)c1ccc2c(=O)n(Cc3ccco3)c(=S)[nH]c2c1	11.6%	.	25.1µM*	.	.
CCCOc1ccc2oc(=O)c3c(c2c1)CCCN3C(=O)CN1CCN(c2ncccn2)CC1	.	?	2.82µM*	8.5	.
Cc1ccc2cc(CN(Cc3ccc4c(c3)OCO4)Cc3nnnn3Cc3ccco3)c(=O)[nH]c2c1C	32.0%[38.3 µM]	15.2	?	8.9	-23.8%
CCN(CC)CCn1c(-c2ccccc2)nc2c(NC3CCCCC3)nc(C)nc21	1.2%	.	?	.	-29.4%
O=C(NCCO)/C(=C/c1cccc([N+](=O)[O-])c1)NC(=O)c1ccco1	13.3%	.	2.8%	.	.
O=C(Nc1nnc(-c2ccc(F)cc2)s1)C1CCN(S(=O)(=O)c2ccc(Cl)cc2)CC1	7.94µM*	-6.9	1.4%	.	-1.0%
C/C=C/c1ccc(OCCCN2C(=O)NC(C)(C)C2=O)c(OC)c1	2.5%[38.3 µM]	-125.3*	14.1µM*	6.2	-12.7%
COc1ccccc1N=c1scc(-c2ccc(S(=O)(=O)N3CCCC3)cc2)n1C	.	.	.	0.0	.
CCc1ccc(NC(=O)C2CC(=O)N=C(N)S2)cc1 (configuration not stated)	16.5%[38.3 µM]	-25.3	-5.7%	-5.1	-15.6%
Cc1ccc(C)n1-c1ccc(-c2ccn[nH]2)cc1	19.8%	.	?	.	.
SMILES	IMPase Li cell	PNC assembly inh	ALDH1A1 inh	IMPase cell inh	HPGD inh
O=C(COc1ccc(Br)cc1)OCc1nnc(-c2ccccc2)o1	-16.5%[38.3 µM]	17.8	-11.4%	-1.9	28.2µM*
O=c1cc(O)c2c(=O)n(Cc3ccccc3)c3ccccc3c2o1	11.9%	.	?	.	.
COc1cccc(C(=O)CC2c3c(c(Br)c4c(c3OC)OCO4)CCN2C)c1 (configuration not stated)	5.9%	.	7.94µM*	.	?
O=C(Cc1cccs1)Nc1nc2c(s1)CCCC2	11.6%[38.3 µM]	-113.2*	?	0.0	-13.2%
COc1cccc(C(=O)N2CCN(C(=O)c3cccc4ccccc34)CC2)c1OC	11.8%[38.3 µM]	9.1	?	7.0	-12.5%
O=C(Oc1cc(-c2ccccc2)no1)c1ccc(F)cc1	-5.7%[38.3 µM]	-7.8	8.9%	1.9	-9.2%
CC(=O)N(Cc1cccs1)Cc1cc2ccc(C)c(C)c2nc1Cl	21.2%	.	17.8µM*	.	.
O=C1CC(SCc2nc3ccccc3[nH]2)C(=O)N1c1cccc(Cl)c1 (configuration not stated)	23.5%[38.3 µM]	?	11.2µM*	-5.5	-18.9%
Cc1c(Br)c([N+](=O)[O-])nn1CC(=O)Nc1sc2c(c1C(=O)OC(C)C)CCCC2	1.0%[38.3 µM]	25.9	-10.1%	?	-24.3%
c1ccc2c(c1)OCC(c1nnc3n1-c1ccccc1SC3)O2 (configuration not stated)	1.6%[38.3 µM]	-9.2	?	-1.6	12.6µM*
CS(=O)(=O)NCCSc1nnnn1-c1ccccc1	3.7%[38.3 µM]	0.2	-25.6%	-1.5	0.1%
COC(=O)Nc1nc(C)c(C(=O)c2ccccc2)s1	23.2%[38.3 µM]	?	-1.7%	-3.0	-17.7%
CCOC(=O)c1nn(-c2ccccc2C)c(=O)c2c(N)scc12	-2.2%	.	9.46µM*	.	.
O=C(/C=C/c1ccc(Br)cc1)c1ccc(NC2=NCCCS2)cc1	-16.6%	-93.0*	11.7%	.	8.91µM*
O=C(Nc1ccccc1C(F)(F)F)C1CC(=O)N(c2ccccc2F)C1 (configuration not stated)	8.2%[38.3 µM]	-80.8*	?	14.4	-6.0%
Clc1ccc(-n2cc(COCc3ccccc3)nn2)cc1	3.2%	.	-1.2%	.	.
CCOC(=O)N1CCC(n2c(SCC(=O)NCCC3=CCCCC3)nc3ccccc3c2=O)CC1	19.0%[38.3 µM]	6.3	12.6µM*	11.4	-8.9%
COc1cccc(Nc2nc(-c3ccc4c(c3)OCCO4)cs2)c1	16.6%[38.3 µM]	-19.0	?	3.4	-21.7%
COc1ccc(CSc2nc3ccccc3[nH]2)cc1	6.8%[38.3 µM]	27.0	-0.1%	6.3	-20.2%
CCN(C(=O)/C=C/c1ccc2c(c1)OCO2)c1ccccc1	2.0%	-83.6*	-15.2%	.	28.2µM*
CCOC(=O)c1c(NC(=O)/C=C/C(=O)O)sc(C)c1-c1ccc(F)cc1	1.8%	.	14.1µM*	.	.
CCc1ccc(CCC(=O)Nc2nccs2)o1	13.2%[38.3 µM]	28.3	17.8µM*	0.9	-27.8%
CC(Sc1ccc2c(c1)OCCO2)C(=O)Nc1ccc(N2CCOCC2)cc1 (configuration not stated)	26.7%	.	4.2%	.	.
CS(=O)(=O)Nc1cccc(-c2nccc(-n3ccnc3)n2)c1	2.4%	.	-5.2%	.	17.8µM*

High-throughput results from PubChem.
